Values joined by “and” are separate entries in the source; they are usually repeats but may differ in a detail not shown here. Equal values may be shown once. Among all 16,000 compounds or so, about 2,600 (16%) were called active. Not shown: some 20% with an inconclusive outcome. The call rests on the fitted dose curve; in most records, active means well fitted curve in the direction sought with a large enough effect; inconclusive means small, poorly fitted or top-dose-only effect, or effect the other way; inactive means no such curve, though single readings can be large or run the other way. Only a sample is shown.
target: Cytochrome P450 2D6 (Homo sapiens) (UniProt P10635); experiment: Cytochrome panel assay with activity outcomes; conditions: recombinant CYP, pro-luciferin dealkylation, luminescence, p450-cyp2d6; series mostly up to 57.1 µM; activity, negative = inhibition: at the top concentration
Sequence (P10635 whole entry, looked up): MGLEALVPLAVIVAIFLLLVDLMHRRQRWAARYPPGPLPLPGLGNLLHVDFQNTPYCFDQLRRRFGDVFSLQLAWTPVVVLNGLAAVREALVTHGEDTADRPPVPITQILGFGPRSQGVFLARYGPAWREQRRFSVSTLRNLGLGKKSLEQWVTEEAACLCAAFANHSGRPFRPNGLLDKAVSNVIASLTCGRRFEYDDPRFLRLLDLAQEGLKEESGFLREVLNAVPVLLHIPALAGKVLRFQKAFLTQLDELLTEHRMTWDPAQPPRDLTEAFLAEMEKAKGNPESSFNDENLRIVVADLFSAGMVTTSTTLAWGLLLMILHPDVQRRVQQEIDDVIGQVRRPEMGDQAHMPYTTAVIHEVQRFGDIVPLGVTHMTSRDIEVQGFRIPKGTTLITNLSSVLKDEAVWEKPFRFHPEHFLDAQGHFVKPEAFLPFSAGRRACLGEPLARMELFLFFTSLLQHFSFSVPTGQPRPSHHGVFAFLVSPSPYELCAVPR
On the % scale 0 is the no-effect control and ±100 the full control effect.

Row | Compound | activity, negative = inhibition | AC50
1 | COc1ccc(C(=O)N/N=C(\C)Cn2nc([N+](=O)[O-])cc2C)cc1 | -23.1% (inactive) | 
2 | COc1ccc(-n2c(=O)c(-c3cccs3)nc3cnc(N4CCOCC4)nc32)cc1 | -9.92% (inactive) | 
3 | O=C1c2cccnc2C(O)N1C1CCCCC1 (stereo not drawn) |  | inactive
4 | O=C(N/N=C/c1ccco1)/C(=C/c1cccc([N+](=O)[O-])c1)NC(=O)c1ccccc1 | -15.4% (inactive) | 
5 | O=C(CCCN1CCC(O)(c2ccc(Br)cc2)CC1)c1ccc(F)cc1 |  | 3.98 µM (active)
6 | N[C@](CC1c2ccccc2Oc2ccccc21)(C(=O)O)[C@@H]1C[C@@H]1C(=O)O | 8.73% (inactive) | 
7 | NC[C@@H](O)CSCc1ccc(Cl)cc1 |  | 3.16 µM (active)
8 | Cc1cc(NCc2ccccn2)ccc1Br | -27.7% (inactive) | 
9 | COc1cc(C(=O)Nc2ccc(-c3nnc(-c4ccco4)o3)cc2)cc(OC)c1OC | 12.8% (inactive) | 
10 | O=c1c(-c2ccc(F)cc2)nc2cnc(Nc3ccccc3)nc2n1Cc1cccs1 | 8.67% (inactive) | 
11 | Nc1nc(-c2cc(-c3cccc4ccccc34)nc(N)n2)cc(-c2cccc3ccccc23)n1 | -0.19% [at 11.4 µM] (inactive) | 
12 | O=S(=O)(c1ccccc1)N1CCC2(CCCN(C(c3ccccc3)c3ccccc3)C2)CC1 |  | 0.501 µM (active)
13 | O=c1c(-c2ccccc2)nc2cnc(N3CCNCC3)nc2n1C1CC1 | -8.52% (inactive) | 
14 | c1nc(NCCN2CCOCC2)c2cc(-c3ccc4c(c3)OCO4)ccc2n1 |  | 7.94 µM (active)
15 | N#CCCn1c(=O)c(-c2cccs2)nc2cnc(Nc3ccccc3)nc21 | 8.86% (inactive) | 
16 | CC(C)(CO)Cc1cc(C(C)(C)C)c(O)c(C(C)(C)C)c1 | -3.84% (inactive) | 
17 | CCn1c2ccccc2c2cc(NC(=O)C(C)Oc3ccc(OC)cc3)ccc21 (stereo not drawn) | -24.2% (inactive) | 
18 | CC(C)(C)C(=O)Nc1nnc(SCC(=O)NCc2cccs2)s1 | -6.28% (inactive) | 
19 | CCNc1ncc2nc(-c3cc(F)cc(F)c3)c(=O)n(Cc3cccs3)c2n1 | 1.18% (inactive) | 
20 | Cc1noc(C)c1-c1nccc(N2CCN(C)CC2)n1 | -12.7% (inactive) | 
21 | Cc1noc(C)c1-c1ccc2ncnc(NC3CCNCC3)c2c1 | -0.394% (inactive) | 

Row | Compound | activity, negative = inhibition | AC50
22 | O=C(O)c1ccc(C(=O)c2ccccc2)c(C(=O)O)c1 | 14.9% [at 11.4 µM] (inactive) | 
23 | Cc1cccc(CN2CCN([C@@H](c3ccccc3)c3ccc(Cl)cc3)CC2)c1 |  | 3.16 µM (active)
24 | CO[C@H]1COC(=O)[C@H](C)COC(=O)[C@@H](Cc2ccccc2)NC(=O)C/C=C\[C@H]1C | 3.3% [at 11.4 µM] (inactive) | 
25 | O=C(O)c1ccccc1C(=O)NNc1ccc(Cl)cc1 | 11.1% (inactive) | 
26 | COc1ccccc1N1CCN(CCN2C(=O)c3ccccc3C(C)(C)C2=O)CC1 | -4.41% (inactive) | 
27 | N#Cc1cccc(-c2cc(NCc3cccnc3)ncn2)c1 | -18.8% (inactive) | 
28 | COc1ccc(/C=C2/S/C(=N/N=C3\CC4CCC3(C)C4(C)C)NC2=O)cc1 (stereo not drawn) | -4.41% (inactive) | 
29 | O=C(CC(=O)N/N=C\c1c(Cl)cccc1Cl)NCc1ccccc1 | -29.6% (inactive) | 
30 | Cc1ccc(S(=O)(=O)N[C@H](CN)C(=O)O)cc1 | 3.02% [at 11.4 µM] (inactive) | 
31 | C=CCN1CCc2c(cc(O)c(O)c2Br)[C@H](c2ccccc2)C1 |  | 12.6 µM (active)
32 | O=c1[nH][nH]cc1C=Nc1ccccc1O | -5.68% (inactive) | 
33 | CNC(=O)Oc1ccc2c(c1)[C@@]1(C)CCN(C)[C@@H]1N2C |  | 1.26 µM (active) and 631 nM (active)
34 | Cc1nc2cnc(N(C)C)nc2n(C)c1=O | -12.7% (inactive) | 
35 | CCN(CCCc1ccccc1)CCCc1ccccc1 |  | 1 µM (active)
36 | CC(=O)c1cc(CC=C(C)C)c(O)cc1O |  | 14.1 µM (active)
37 | Cc1cccc(C)c1NC(=O)C(NC=O)c1ccccc1Cl (stereo not drawn) | -25.5% (inactive) | 
38 | CCCCNC(=O)C1CC(=O)N(CCC(C)C)C1 (stereo not drawn) | 0.785% (inactive) | 
39 | CN(C)c1ncc2nc(-c3cccs3)c(=O)n(C[C@H]3CCCO3)c2n1 | 14.3% (inactive) | 
40 | CN(Cc1ccco1)c1ncncc1-c1cccc(C#N)c1 | -15% (inactive) | 
41 | Cc1ccc(S(=O)(=O)N[C@H]2COC(=O)C/C=C\[C@@H](C)COC(=O)C/C=C\[C@@H]2C)cc1 | 15.5% [at 11.4 µM] (inactive) and -2.8% [at 11.4 µM] (inactive) | 
42 | O=c1c2c(nc3c(-c4ccccc4)c[nH]n13)CCC2 | -7.88% (inactive) | 

Row | Compound | activity, negative = inhibition | AC50
43 | S=c1[nH]nc(CSCc2ccccc2Cl)n1-c1ccccc1 | -16.7% (inactive) | 
44 | CN(C)c1ccc(-c2noc(C3CCN(S(=O)(=O)c4cccc(C(=O)O)c4)CC3)n2)cc1 | 5.68% (inactive) | 
45 | CCOC(=O)c1ccc(N2C(=O)CC(Nc3ccc(CCO)cc3)C2=O)cc1 (stereo not drawn) | -5.73% (inactive) | 
46 | Cc1ncc([N+](=O)[O-])n1CC(=O)NCc1ccccc1 | 5.23% (inactive) | 
47 | COc1ncc2ncc(=O)n(C)c2n1 | -2.66% (inactive) | 
48 | COCCn1c(=O)c(-c2cc(F)cc(F)c2)nc2cnc(OC)nc21 | 2.08% (inactive) | 
49 | Cc1nc(S(=O)(=O)c2cccc(Cl)c2)nc2c1CCC2 | -5.41% (inactive) | 
50 | CSc1n[nH]c(-c2sccc2OCc2ccc(C)cc2)n1 | -27.3% (inactive) | 
51 | CCc1ccc(-c2csc(NC(=O)C3CCCO3)c2C(=O)OC(C)C)cc1 (stereo not drawn) | -13.9% (inactive) | 
52 | NS(=O)(=O)c1cc(C(=O)O)c(O)c2ccccc12 | 0.979% [at 11.4 µM] (inactive) | 
53 | Cc1cccc(CNc2cc(-c3ccc(C(=O)N(C)C)cc3)ncn2)c1 | -3% (inactive) | 
54 | Cc1ccc(CNC(=O)COC(=O)c2cnccn2)cc1 | 0.988% (inactive) | 
55 | OC(COCC1COc2ccccc2O1)CN1CCc2ccccc2C1 (stereo not drawn) |  | 0.447 µM (active)
56 | C[C@@H]1C[C@H](C)CN(S(=O)(=O)c2cc(Cl)c(Oc3ccc([N+](=O)[O-])cc3Cl)c(Cl)c2)C1 | 2.46% [at 11.4 µM] (inactive) | 
57 | O=C(N/N=C/c1cccc([N+](=O)[O-])c1)c1cc2c(ccc3ccccc32)o1 | -9.2% (inactive) | 
58 | S=C(Nc1ccccc1)N1CCCCC1 | 4.42% (inactive) | 
59 | CC(=O)OC[C@@H]1O[C@@H](O/N=C2/C[C@@H](O)[C@@H](O)[C@@H]3[C@@H]4C(=O)N(Cc5ccccc5)C(=O)[C@H]4CC[C@H]23)[C@H](OC(C)=O)[C@H](OC(C)=O)[C@@H]1OC(C)=O |  | 3.16 µM (active)
60 | CCCn1nnnc1-c1cccc(Cl)c1 | 20.1% (inactive) | 
61 | Cc1cnc(CNc2ccnc(-c3cccc(NS(C)(=O)=O)c3)n2)cn1 | 4.19% (inactive) | 
62 | CC(C)NC[C@@H](O)COc1cccc2ccccc12 | -1.24% (inactive) | 
63 | Clc1ccc2c(c1)N(CCCN1CCCC13CCCCC3)c1ccccc1S2 |  | 0.00794 µM (active)

— PubChem BioAssay AID1851 (National Center for Advancing Translational Sciences (NCATS), 2009)
